IMPase cell inh – cell-permeable inhibitors of inositol monophosphatase (IMPase). inhibition (IP1 accumulation), % at 46.1 µM. 120,000 tested, under 10 active. P97697. CHO-M1 cells, IP1 accumulation, HTRF TR-FRET ratio; active = well fitted curve in the direction sought with a large enough effect in the signal ratio, not every such curve was filed as active; inconclusive = small, poorly fitted or top-dose-only effect, or a change in a side signal; inactive = no such curve, though single readings can be large or run the other way; the % refers to the signal ratio;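 also: cells stimulated with carbachol in lithium chloride buffer; plate controls were DMSO basal wells for no effect and reference inhibitor wells for full effect; higher means more IMPase inhibition seen as more IP1 and lower FRET ratio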
Target sequence (P97697 whole entry, looked up): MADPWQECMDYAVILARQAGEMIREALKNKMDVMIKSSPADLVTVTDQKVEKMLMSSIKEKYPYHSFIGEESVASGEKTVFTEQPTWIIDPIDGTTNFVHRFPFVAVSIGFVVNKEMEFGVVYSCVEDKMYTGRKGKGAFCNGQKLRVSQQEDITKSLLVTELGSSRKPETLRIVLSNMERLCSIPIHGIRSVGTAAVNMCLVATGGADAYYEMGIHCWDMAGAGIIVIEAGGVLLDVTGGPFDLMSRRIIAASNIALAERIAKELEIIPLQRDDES
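In this qHTS, compounds (final up to 46 uM) act on CHO-M1 cells that are then activated through the M1 receptor with carbachol, in pH 7.4 buffer containing 50 mM LiCl, for 30 min. IP1 accumulation is quantified by the IP-One immunoassay.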
LMNA splice mod – changes lamin A minigene splicing in HeLa cells; 200,000 compounds, 0.01% hits; Potency, µM (highest dose often 46.1 µM), inactives show top-dose ratio change, negative = inhibition, most hits filed as inhibitors; HeLa LMNA splicing GFP/RFP minigene ratio, 48 h; active = well fitted inhibition curve with a large enough effect in the signal ratio, with a control signal flat, not every such curve was filed as active; inconclusive = small, poorly fitted or top-dose-only effect, or effect the other way, or a change in a side signal; the % refers to the signal ratio; also: potency is read from the fitted curve at half-maximal effect
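S3 HeLa cells stably expressing lamin A-EGFP splicing minigene plus DsRed2, 600 cells/well, 48 h compound exposure at 37C. Laser-scanning cytometry; analysed as GFP (500-530 nm)/RFP (575-640 nm) total intensity ratio; 0.5% DMSO vehicle.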
PNC inhibitor – inhibitors of perinucleolar compartment assembly. 140,000 compounds, 3.1% hits. activity change (PNC), negative = inhibition, % at 10 µM. PC3M PTB-GFP, PNC prevalence imaging, 16 h; stronger effect = lower value;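 active = readout at or below -70, meaning at least 70% loss of cells showing the perinucleolar compartment, a nuclear body marking cancer cells; inconclusive = readout between -30 and a set limit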;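 also: plate controls were DMSO wells for no effect and camptothecin positive control wells for full effect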
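Compounds are pinned in duplicate onto adhered PC3M cells stably expressing GFP-tagged PTB and incubated 16 h at 37 C. Cells are then fixed, nuclei stained with Hoechst, and PNC-positive cells counted.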
* hit, by the source's call; ? = inconclusive; / = no result given; [ ] = another dose, or the depositor's remark. Many of the other results were omitted from the sample, so hits are more common in it than they were. Unless noted, % is scaled to controls: 0 for no effect and ±100 for the full control effect.

SMILES	IMPase cell inh	LMNA splice mod	PNC inhibitor
CC(C)C(=O)N(Cc1ccc(F)cc1)Cc1nc2ccccc2c(=O)[nH]1	/	20%[46 µM]	/
O=C(COC(=O)C12CC3CC(CC(C3)C1)C2)Nc1ncc(Cl)cc1Cl	?	-1%	-88*
Cc1c(C(=O)NCc2ccc3c(c2)OCO3)oc2ccc(S(=O)(=O)N3CCCCCC3)cc12	0	?	?
O=C(/C=C/c1ccccc1Cl)NC(=S)Nc1ccccc1C(=O)NC1CCCCC1	0	2%	28
N#CC1=C(N)Oc2cc(O)ccc2C1c1ccncc1 (stereo not given)	-3	2%	?
O=C(Nc1ccccc1)N(CCCN1CCOCC1)Cc1ccccc1F	-8	-1%	-109*
CC1(C)Cc2ccccc2-c2nnc(SCc3ccccc3)n21	11	-9%	-7
Cc1ccc(/C=C/C(=O)NC(C)c2ccccc2)cc1 (stereo not given)	/	9%	-9
Cc1c(NC(=O)C(C)OC(=O)c2cc(-c3cccc4ccccc34)nc3ccccc23)c(=O)n(-c2ccccc2)n1C (stereo not given)	0	-27%	-28
Cn1c(SCc2nc(-c3ccccc3)no2)nnc1-c1cccs1	?	-15%	56
CCOc1ccccc1CN1C(=O)NC(C)(c2ccccc2)C1=O (stereo not given)	6	6%	-19
FC(F)c1nc2ccccc2[nH]1	/	16%[46 µM]	/
CC(C)C1Cc2[nH]c(=O)c(C(=O)O)cc2CO1 (stereo not given)	1	11%	-111*
COc1ccc(-n2cc(-c3ccccc3)nc2SC)cc1	3	?	-85*
CCC1CCCCN1C(=O)CSc1n[nH]c(-c2ccccc2)n1 (stereo not given)	/	-2%[46 µM]	/
CS(=O)(=O)Nc1ccc(Br)cc1C(=O)c1ccccc1	-2	25%	-84*
COc1ccc(S(=O)(=O)N(CC(=O)NCCSc2ccccc2)c2ccc(C)cc2)cc1	-1	/	/
CCC(Oc1ccccc1)C(=O)Nc1ccc2oc(-c3ccc(OC)cc3)nc2c1 (stereo not given)	/	-5%[46 µM]	/
CN(Cc1cc2ccccc2[nH]c1=O)S(=O)(=O)c1ccccc1	5	-5%	8
O=C(Nc1ccccc1C(=O)N1CCCC1)c1cccc(S(=O)(=O)N2CCCCCC2)c1	-2	-4%	45
CCOc1ncccc1C(=O)Oc1ccc2c(c1)OCO2	2	?	4
CCOC(=O)Cn1c(=O)oc2cc(S(=O)(=O)Nc3cc(Cl)ccc3OC)ccc21	8	-7%	-97*
Cc1ccc(S(=O)(=O)n2ccc3cccnc32)cc1	-4	-2%	-100*
Cc1nc(NC(=S)NC(=O)c2ccccc2)sc1C(=O)N(C)C	1	4%	16
Cc1ccc(C(=O)/C=C/c2cn(CN3CCN(C)CC3)c3ccccc23)cc1	4	?	12
SMILES	IMPase cell inh	LMNA splice mod	PNC inhibitor
COc1ccc(NC(=O)COc2ccc(S(=O)(=O)NC3CCCCC3)cc2)cc1OC	10	/	/
O=C(CSc1nnc2[nH]c(=O)cc(-c3ccccc3)n12)Nc1ccc(F)cc1F	/	18%[46 µM]	/
CCOc1ccc(-c2nc(CNC(=O)NC3CCCCC3)c(C)o2)cc1	/	14%[46 µM]	/
COc1cc(OC)c(NC(=O)C(C)n2c(=O)cc(-c3ccccc3)c3c(C)nn(C)c32)cc1Cl (stereo not given)	/	4%[46 µM]	/
CC(NC(=O)/C=C/c1ccc(Br)cc1)c1ccccc1 (stereo not given)	6	?	-84*
CCC1CCCCN1C(=O)CSc1nnc(-c2ccc(OC)cc2)o1 (stereo not given)	2	-11%	-2
CCOc1ccccc1OCCOCCN1CC(C)OC(C)C1 (stereo not given)	4	-4%	-87*
COc1ccc(/C=C/c2nc3ccccc3c(=O)n2-c2cccc(C(F)(F)F)c2)cc1	/	0%[46 µM]	/
Cc1ccc(NC(=O)CCn2cccn2)cc1Cl	/	9%[46 µM]	/
Cn1c(=O)c(-c2cccs2)nc2cnc(OCc3ccccc3)nc21	/	-7%	/
NC(CSCSCC(N)C(=O)O)C(=O)O (stereo not given)	/	3%	/
O=C(NCC1CCCO1)c1ccc2c(=O)n(Cc3cccc(Br)c3)c(=S)[nH]c2c1 (stereo not given)	/	10%[9.22 µM]	/
Cc1cc(C)n(-c2nnc3n2N=C(c2ccccc2)CS3)n1	6	3%	-135*
Cc1ccc(N(CC(=O)N2CC(=O)Nc3ccccc32)S(=O)(=O)c2ccc3c(c2)OCCO3)cc1	-5	-1%	-100*
CCc1c(C)sc(NC(=O)c2cccs2)c1C(=O)OC(C)C	5	?	19
CC(C)(C)Nc1nc(OCC(F)(F)F)nc(OCC(F)(F)F)n1	8	0%	-107*
CCn1c(SCC(=O)NC2CCS(=O)(=O)C2)nnc1-c1ccccc1 (stereo not given)	/	-1%[46 µM]	/
COc1ccccc1CC(=O)Nc1ccc2nc(Nc3cccc(C(F)(F)F)c3)cc(C)c2c1	/	-19%[46 µM]	/
COc1ccc(S(=O)(=O)N2CCN(c3c(C)cccc3C)CC2)cc1OC	10	2%	?
COc1ccccc1C(=O)NC(=Nc1nc2ccccc2o1)NC(=O)c1ccccc1OC	5	-6%	-82*
O=c1cc(-c2ccccc2)[nH]c2cc(Cl)ccc12	/	?	-119*
CCC(=O)OC1=C(C(C)=O)N(Cc2ccccc2)S(=O)(=O)c2ccccc21	/	-17%[46 µM]	/
CC(C)Oc1cccc(-n2c(CCc3c[nH]c4ccc(Br)cc34)nc3ccccc3c2=O)c1	0	/	/
Cc1ccccc1OCC(=O)Nc1cccc(NC(=O)c2ccco2)c1	-5	-14%	23
CCCC(c1nnnn1CS(=O)(=O)c1ccc(C)cc1)N1CCN(c2ccccc2)CC1 (stereo not given)	5	-7%	?
SMILES	IMPase cell inh	LMNA splice mod	PNC inhibitor
COc1ccc(NC(=O)NCCN2C(=O)C3C4C=CC(C4)C3C2=O)cc1 (stereo not given)	-4	-17%	-82*
COc1ccc(-n2nnc3c(SCC(=O)c4ccccc4)ncnc32)cc1	3	-6%	-11
Cc1cc(C)cc(OCc2ccc(C(=O)O)o2)c1	-1	12%	?
CCc1ccc(NC(=S)N(Cc2ccccc2)Cc2ccccn2)cc1	/	-3%[9.22 µM]	/
CCC(CC)c1nnc(NC(=O)[C@@H](NC(=O)c2cccc(C)c2)C(C)C)s1	7	-19%	-97*
CCOc1cc(CNc2ccc3c(c2)OCCO3)cc(Br)c1OCC	2	?	-83*
COc1ccccc1-c1noc(-c2ccccc2)n1	5	-14%	-6
CNC(=O)c1c(I)c(C(=O)NCC(=O)Nc2c(I)c(C(=O)O)c(I)c(C(=O)NCCO)c2I)c(I)c(N(C)C(C)=O)c1I	-4[20.6 µM]	-12%	/
Cc1ccc(NC(=O)CCN2C(=O)CSC2=O)cc1	1	-6%	-17
Cc1ccc(Cn2nnnc2CN2CCC(NC(=O)c3ccccc3F)CC2)cc1	-2	-5%	-17
Cc1cccc(N/C=C(\[N+](=O)[O-])S(=O)(=O)c2ccccc2)c1C	/	-2%[46 µM]	/
CC1(C)NC(=O)N(CC(O)COC2CCCCC2)C1=O (stereo not given)	-3	3%	26
Cc1ccc(CSc2nnc(-c3ccc(S(=O)(=O)N4CCCC4)cc3)o2)cc1	-1	-1%	-92*
CCOC(=O)Cc1csc(NC(=O)C(C)Oc2ccc3c(C)cc(=O)oc3c2)n1 (stereo not given)	/	-10%[46 µM]	/
O=C(CCl)Nc1ccc(N=Nc2ccccc2)cc1	/	?	-122*
COc1ccc(CCSc2nnc(C3CCCCC3)n2N)cc1	7	-9%	22

Source: PubChem (National Center for Advancing Translational Sciences (NCATS))
